# According to PubChem BioAssay (EPA / NIEHS):
# Active and inactive are the calls of the source. How the source made its calls: active means hit-call score of the fitted dose curve at least 0.9, where 1 is the maximum; inactive means score below 0.9.
# Key:
# [1] = APR_HepG2_CellCycleArrest_24hr: Apredica 24-hour HepG2 Assay for Cell Cycle Arrest (AID 2282905); settings: imaging, actives raise or lower the signal;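 further: cell cycle arrest scored as ratio of 2N to 4N nuclear DNA content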
# In short: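 Compounds (0.39 to 200 uM, final DMSO 0.5% v/v) are applied to HepG2 cells for 24 hours; cells are then fixed, permeabilized and nuclei labeled with Hoechst 33342. Automated imaging measures DNA content, and activity is fitted in both directions against DMSO.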
# [2] = APR_HepG2_NuclearSize_24hr: Apredica 24-hour HepG2 Assay for Nuclear Size (AID 2282907); settings: high-content imaging, actives raise or lower the signal
# In short: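 Nuclear size is measured by fluorescence high-content imaging of Hoechst-labelled HepG2 nuclei after 24 hr of treatment (0.39–200 uM, 0.5% DMSO). Cells are fixed in 3.7% formaldehyde before staining, and DMSO serves as the baseline for bidirectional curve fitting.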
# [3] = APR_HepG2_CellLoss_24hr: Apredica 24-hour HepG2 Assay for Cell Loss (AID 2282908); settings: high-content imaging;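 on AC50: fit in both directions so a hit may be cell loss or gain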
# In short: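 Nuclear count serves as the viability measure: treated cells are fixed, permeabilized and labelled with Hoechst 33342, and six images per well are analysed to identify valid nuclei. Doses span 0.39–200 uM, and activity in either direction is scored against DMSO.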
# [4] = APR_HepG2_MicrotubuleCSK_24hr: Apredica 24-hour HepG2 Assay for Microtubule CSK Stabilty (AID 2282909); settings: HepG2 microtubule cytoskeleton imaging, actives raise or lower the signal
# In short: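 Compounds were applied to HepG2 cells for 24 hours across 0.39–200 uM in duplicate, with final DMSO at 0.5% v/v. Fixed, permeabilized cells were labeled for alpha-tubulin and nuclei, and tubulin fluorescence was quantified by imaging, fitted bidirectionally against DMSO.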
# [5] = APR_HepG2_MitoticArrest_24hr: Apredica 24-hour HepG2 Assay for Mitotic Arrest (AID 2282910); settings: high-content imaging, actives raise or lower the signal
# In short: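 High-content imaging of fixed HepG2 cells labeled with Hoechst 33342 and anti-phospho-histone H3, after 24 h treatment. Ten concentrations 0.39 to 200 uM in duplicate, final DMSO 0.5%; changes fitted both directions relative to DMSO.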
# [6] = APR_HepG2_MitoMass_24hr: Apredica 24-hour HepG2 Assay for Mitochondrial Mass (AID 2282912); settings: high-content imaging, actives raise or lower the signal
# In short: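 After 24 hr of treatment at 0.39 to 200 uM, HepG2 cells take up 250 nM MitoTracker Red CMXRos for 30 min and are then fixed with 3.7% formaldehyde. Per-well images are quantified, and any change in either direction is scored against solvent.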
# [7] = APR_HepG2_CellCycleArrest_72hr: Apredica 72-hour HepG2 Assay for Cell Cycle Arrest (AID 2282914); settings: high-content imaging, actives raise or lower the signal
# In short: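 Read-out is Hoechst-stained nuclear DNA content measured by automated fluorescence imaging (20x, six images per well), fitted in both directions relative to DMSO. Human HepG2 liver cells received 0.39–200 uM compound for 72 hr at 0.5% v/v DMSO.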
# [8] = APR_HepG2_CellLoss_72hr: Apredica 72-hour HepG2 Assay for Cell Loss (AID 2282915); settings: high-content imaging
# In short: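 Cell number comes from Hoechst 33342-labelled nuclei, imaged at 20x after 3.7% formaldehyde fixation. Dosing was 0.39–200 uM, ten concentrations in duplicate, 0.5% DMSO final, for 72 h. Bidirectional fit relative to DMSO baseline.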
# [9] = APR_HepG2_P-H2AX_72hr: Apredica 72-hour HepG2 Assay for H2AX Phosphorylation (AID 2282916); settings: imaging, actives raise or lower the signal;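 further: phospho-histone H2A.x immunostain intensity per cell marking DNA damage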
# In short: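 Human hepatoma HepG2 cells are dosed across ten concentrations (0.39 to 200 uM, 0.5% v/v DMSO) and incubated 72 hr. Phospho-histone H2A.x is then detected by antibody staining alongside c-Jun and Hoechst, and quantified by automated fluorescence imaging.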
# [10] = APR_HepG2_MitoMembPot_72hr: Apredica 72-hour HepG2 Assay for Mitochondrial Membrane Potential (AID 2282917); settings: imaging, actives raise or lower the signal
# In short: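 Membrane potential read by MitoTracker Red CMXRos (250 nM, 30 min, pre-fixation) fluorescence imaging of HepG2 after 72 hr exposure. Ten concentrations, 0.39–200 uM, duplicate wells, 0.5% DMSO; fitted in both directions against DMSO baseline.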
# [11] = APR_HepG2_MitoticArrest_72hr: Apredica 72-hour HepG2 Assay for Mitotic Arrest (AID 2282918); settings: high-content imaging, actives raise or lower the signal
# In short: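 Read-out is phospho-histone H3 immunofluorescence with Hoechst nuclear segmentation, imaged at 20x. Human HepG2 liver cells received ten concentrations (0.39–200 uM, final DMSO 0.5% v/v) for 72 hr before fixation. Gain or loss of signal was fitted relative to DMSO.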
# [12] = APR_HepG2_MicrotubuleCSK_72hr: Apredica 72-hour HepG2 Assay for Microtubule CSK Stabilty (AID 2282919); settings: HepG2 microtubule cytoskeleton, high-content imaging, actives raise or lower the signal
# In short: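 High-content imaging of alpha-tubulin staining in fixed HepG2 cells after 72 hr treatment with ten concentrations from 0.39 to 200 uM (0.5% DMSO). Fitting was bidirectional against DMSO; taxol served as positive control.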
# [13] = APR_HepG2_P-H2AX_24hr: Apredica 24-hour HepG2 Assay for H2AX Phosphorylation (AID 2282920); settings: high-content imaging, actives raise or lower the signal
# In short: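 HepG2, 24 hr, cpd 0.39–200 uM (10 conc, duplicate), DMSO 0.5% v/v final. Fix 3.7% formaldehyde, Triton X-100 permeabilize, anti-phospho-H2A.x 1:200 + Hoechst 2 ug/mL. Imaged, bidirectional fit vs DMSO.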
# [14] = APR_HepG2_StressKinase_72hr: Apredica 72-hour HepG2 Assay for Stress Kinase (AID 2282921); settings: HepG2 stress kinase (phospho-c-Jun) imaging, actives raise or lower the signal
# In short: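 After a 72 h compound treatment spanning 0.39 to 200 uM, formaldehyde-fixed cells are labelled for phosphorylated c-Jun and nuclei, imaged by automated fluorescence microscopy, and activity is fitted in both directions relative to DMSO controls.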
# [15] = APR_HepG2_StressKinase_24hr: Apredica 24-hour HepG2 Assay for Stress Kinase (AID 2282922); settings: HepG2 stress kinase (phospho-c-Jun) imaging, actives raise or lower the signal
# In short: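 High-content imaging of phospho-c-Jun immunofluorescence in fixed, permeabilized HepG2 cells after 24 h dosing. Ten concentrations, 0.39 to 200 uM, run in duplicate at 0.5% v/v DMSO; gain or loss of signal versus DMSO.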
# [16] = APR_HepG2_MitoMass_72hr: Apredica 72-hour HepG2 Assay for Mitochondrial Mass (AID 2282924); settings: high-content imaging, actives raise or lower the signal;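 further: MitoTracker Red CMXRos stain intensity per cell imaged as mitochondrial mass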
# In short: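 Readout is imaged MitoTracker Red (250 nM, 30 min, pre-fixation) signal, fitted bidirectionally against DMSO baseline. Human HepG2 liver cells received compound 0.39–200 uM in duplicate for 72 hr, final DMSO 0.5%.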
# [17] = APR_HepG2_NuclearSize_72hr: Apredica 72-hour HepG2 Assay for Nuclear Size (AID 2282925); settings: high-content imaging, actives raise or lower the signal
# In short: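 Nuclear size was read by high-content imaging of Hoechst 33342 stain after formaldehyde fixation. Compounds ran 72 h on HepG2 at 0.39 to 200 uM, with final DMSO 0.5% v/v. Curves fitted both directions relative to DMSO control.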
# [18] = APR_HepG2_p53Act_24hr: Apredica 24-hour HepG2 Assay for p53 Activation (AID 2282913); settings: high-content imaging, actives raise or lower the signal;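 further: p53 protein immunofluorescence averaged per cell in HepG2 with Hoechst nuclei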
# In short: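 Human HepG2 liver cells; 24 hr cpd treatment, 0.39–200 uM, 0.5% DMSO final. Fixed in 3.7% formaldehyde, permeabilized with 0.5% Triton X-100, stained with anti-p53/Cy5 plus Hoechst 33342. Six images per well at 20x; gain or loss vs DMSO.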
smiles,measurement,setting,value
CSc1ccc(Oc2ccc(S(N)(=O)=O)cc2CN(C)C)cc1C,outcome,[1],inactive
same,outcome,[2],inactive
same,AC50,[3],131 µM (active)
same,outcome,[4],inactive
same,AC50,[5],88.9 µM (active)
same,AC50,[6],100 µM (active)
same,outcome,[7],inactive
same,AC50,[8],108 µM (active)
same,outcome,[9],inactive
same,outcome,[10],inactive
same,outcome,[11],inactive
same,outcome,[12],inactive
same,AC50,[13],92.5 µM (active)
same,outcome,[14],inactive
same,outcome,[15],inactive
same,outcome,[16],inactive
same,outcome,[17],inactive
CC(C)c1cccc(C(C)C)c1,outcome,[1],inactive
same,outcome,[2],inactive
same,outcome,[3],inactive
same,outcome,[4],inactive
same,outcome,[5],inactive
same,outcome,[6],inactive
same,outcome,[7],inactive
same,outcome,[8],inactive
same,outcome,[10],inactive
same,outcome,[11],inactive
same,outcome,[12],inactive
same,outcome,[13],inactive
same,outcome,[14],inactive
same,outcome,[15],inactive
same,outcome,[16],inactive
same,outcome,[17],inactive
O=C(N[C@@H](c1ccccc1)[C@@H]1CCCCN1)c1cccc(C(F)(F)F)c1Cl,AC50,[1],18.7 µM (active)
same,AC50,[2],17.4 µM (active)
same,AC50,[3],21.7 µM (active)
same,AC50,[4],11.4 µM (active)
same,AC50,[5],12.6 µM (active)
same,AC50,[6],12.6 µM (active)
same,outcome,[7],inactive
same,AC50,[8],15.2 µM (active)
same,AC50,[9],6.64 µM (active)
same,outcome,[10],inactive
same,AC50,[11],9.47 µM (active)
same,outcome,[12],inactive
same,AC50,[13],14.3 µM (active)
same,outcome,[14],inactive
same,outcome,[15],inactive
same,AC50,[16],34.3 µM (active)
same,outcome,[17],inactive
CC(C)NCC(O)c1ccc(O)c(O)c1 (stereo not drawn),outcome,[1],inactive
same,outcome,[2],inactive
same,outcome,[3],inactive
same,outcome,[4],inactive
same,outcome,[5],inactive
same,outcome,[6],inactive
same,outcome,[7],inactive
same,AC50,[8],91.3 µM (active)
same,AC50,[9],86.8 µM (active)
same,outcome,[10],inactive
same,outcome,[11],inactive
same,outcome,[12],inactive
same,outcome,[13],inactive
same,outcome,[14],inactive
same,outcome,[15],inactive
same,outcome,[16],inactive
same,outcome,[17],inactive
COc1ccc(C(=O)Nc2nc3ccccc3c(NCc3ccccc3)c2C#N)cc1,outcome,[1],inactive
same,outcome,[2],inactive
same,AC50,[3],119 µM (active)
same,outcome,[4],inactive
same,outcome,[5],inactive
same,AC50,[6],159 µM (active)
same,AC50,[18],160 µM (active)
same,outcome,[7],inactive
same,AC50,[8],45.3 µM (active)
same,AC50,[9],47.8 µM (active)
same,AC50,[10],1.45 µM (active)
same,AC50,[11],108 µM (active)
same,outcome,[12],inactive
same,AC50,[13],106 µM (active)
same,outcome,[14],inactive
same,outcome,[15],inactive
same,AC50,[16],5.59 µM (active)
same,AC50,[17],113 µM (active)
CCCCCCC(CCCCCCCCCCC(=O)OCC(COC(C)=O)OC(C)=O)OC(C)=O (stereo not drawn),outcome,[1],inactive
same,outcome,[2],inactive
same,outcome,[3],inactive
same,outcome,[4],inactive
same,outcome,[5],inactive
same,outcome,[6],inactive
same,outcome,[18],inactive
same,outcome,[7],inactive
same,outcome,[8],inactive
same,outcome,[10],inactive
same,AC50,[11],39.8 µM (active)
same,outcome,[12],inactive
same,outcome,[13],inactive
same,outcome,[14],inactive
same,outcome,[15],inactive
same,outcome,[16],inactive
same,outcome,[17],inactive
O=C(NS(=O)(=O)/C=C/c1cccs1)c1ccc(F)cc1Br,outcome,[1],inactive
same,outcome,[2],inactive
same,outcome,[3],inactive
same,outcome,[4],inactive
same,outcome,[5],inactive
same,outcome,[6],inactive
same,outcome,[7],inactive
same,AC50,[8],80.8 µM (active)
same,outcome,[10],inactive
same,outcome,[11],inactive
same,outcome,[12],inactive
same,outcome,[13],inactive
same,outcome,[14],inactive
same,outcome,[15],inactive
same,outcome,[16],inactive
same,outcome,[17],inactive
